Laboratory results as given in the supplement of paper PMC10849652.
About 8,800 targets were measured; listed, in parts, are those with a hit and a random draw of the rest. About 0.5% of all pairs of compound and target were hits. A number with no mark means an inactive call.

Legend:
Test in all cases: log2 fold change, soluble protein after heating vs DMSO (PISA); higher = thermal stabilisation; K562 lysate, 10 uM; active = over 0.2 and 3.5 SD of the protein, either way, in both replicates (recomputed)
nilotinib = compound: Cc1cn(-c2cc(NC(=O)c3ccc(C)c(Nc4nccc(-c5cccnc5)n4)c3)cc(C(F)(F)F)c2)cn1 [nilotinib]
In short: (§1)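 Soluble protein was defined as the supernatant remaining after 21,000xg for 90 min, following pooling of heated aliquots and adjustment to 0.5% NP-40 at 4°C. Before that, crude K562 extract at 1 mg/mL protein in PBS pH 7.4 with 1 mM MgCl2 was treated with 10 μM compound for 30 min and heated for 3 min across 48°C-58°C. Quantification used TMTpro 16plex LC-MS/MS with channel sums equalised, and values are log-two fold changes in thermal stability relative to solvent controls from duplicates.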

[1] = compound: Cc1nc(Nc2n[nH]c3c2CN(C(=O)N[C@H](CN(C)C)c2ccccc2)C3(C)C)c2sccc2n1
In short: as §1

dasatinib = compound: Cc1nc(Nc2ncc(C(=O)Nc3c(C)cccc3Cl)s2)cc(N2CCN(CCO)CC2)n1 [dasatinib]
In short: as §1

[2] = compound: Cc1ncc(-c2ccnc(Nc3ccc(S(C)(=O)=O)cc3)n2)n1C(C)C
In short: as §1

[3] = compound: Cn1cc(-c2ccc3c(c2)CCN3C(=O)Cc2cccc(C(F)(F)F)c2)c2c(N)ncnc21
In short: as §1

quisinostat = compound: Cn1cc(CNCC2CCN(c3ncc(C(=O)NO)cn3)CC2)c2ccccc21 [quisinostat]
In short: as §1

tipifarnib = compound: Cn1cncc1[C@@](N)(c1ccc(Cl)cc1)c1ccc2c(c1)c(-c1cccc(Cl)c1)cc(=O)n2C [tipifarnib]
In short: as §1

[4] = compound: NC(=O)Nc1cc(-c2cccc(F)c2)sc1C(=O)N[C@H]1CCCNC1
In short: as §1

[5] = compound: NC(=O)c1cnc(N[C@@H]2CCCC[C@@H]2N)nc1Nc1cccc(-n2nccn2)c1
In short: as §1

[6] = compound: NCC(=O)Nc1ccc(-n2nc(C(F)(F)F)cc2-c2ccc3c(ccc4ccccc43)c2)cc1
In short: as §1

[7] = compound: O=C1NC(=O)C(c2cnc3ccccn23)=C1c1cn2c3c(cc(F)cc13)CN(C(=O)N1CCCCC1)CC2
In short: as §1

entospletinib = compound: c1cn2cc(-c3ccc4cn[nH]c4c3)nc(Nc3ccc(N4CCOCC4)cc3)c2n1 [entospletinib]
In short: as §1

[8] = compound: NC1(c2ccc(-c3nc4ccn5c(=O)[nH]nc5c4cc3-c3ccccc3)cc2)CCC1
In short: as §1

vorinostat = compound: O=C(CCCCCCC(=O)Nc1ccccc1)NO [vorinostat]
In short: as §1

silmitasertib = compound: O=C(O)c1ccc2c(c1)nc(Nc1cccc(Cl)c1)c1ccncc12 [silmitasertib]
In short: as §1

Sequence of UniProt P11274 (P11274 whole entry, looked up): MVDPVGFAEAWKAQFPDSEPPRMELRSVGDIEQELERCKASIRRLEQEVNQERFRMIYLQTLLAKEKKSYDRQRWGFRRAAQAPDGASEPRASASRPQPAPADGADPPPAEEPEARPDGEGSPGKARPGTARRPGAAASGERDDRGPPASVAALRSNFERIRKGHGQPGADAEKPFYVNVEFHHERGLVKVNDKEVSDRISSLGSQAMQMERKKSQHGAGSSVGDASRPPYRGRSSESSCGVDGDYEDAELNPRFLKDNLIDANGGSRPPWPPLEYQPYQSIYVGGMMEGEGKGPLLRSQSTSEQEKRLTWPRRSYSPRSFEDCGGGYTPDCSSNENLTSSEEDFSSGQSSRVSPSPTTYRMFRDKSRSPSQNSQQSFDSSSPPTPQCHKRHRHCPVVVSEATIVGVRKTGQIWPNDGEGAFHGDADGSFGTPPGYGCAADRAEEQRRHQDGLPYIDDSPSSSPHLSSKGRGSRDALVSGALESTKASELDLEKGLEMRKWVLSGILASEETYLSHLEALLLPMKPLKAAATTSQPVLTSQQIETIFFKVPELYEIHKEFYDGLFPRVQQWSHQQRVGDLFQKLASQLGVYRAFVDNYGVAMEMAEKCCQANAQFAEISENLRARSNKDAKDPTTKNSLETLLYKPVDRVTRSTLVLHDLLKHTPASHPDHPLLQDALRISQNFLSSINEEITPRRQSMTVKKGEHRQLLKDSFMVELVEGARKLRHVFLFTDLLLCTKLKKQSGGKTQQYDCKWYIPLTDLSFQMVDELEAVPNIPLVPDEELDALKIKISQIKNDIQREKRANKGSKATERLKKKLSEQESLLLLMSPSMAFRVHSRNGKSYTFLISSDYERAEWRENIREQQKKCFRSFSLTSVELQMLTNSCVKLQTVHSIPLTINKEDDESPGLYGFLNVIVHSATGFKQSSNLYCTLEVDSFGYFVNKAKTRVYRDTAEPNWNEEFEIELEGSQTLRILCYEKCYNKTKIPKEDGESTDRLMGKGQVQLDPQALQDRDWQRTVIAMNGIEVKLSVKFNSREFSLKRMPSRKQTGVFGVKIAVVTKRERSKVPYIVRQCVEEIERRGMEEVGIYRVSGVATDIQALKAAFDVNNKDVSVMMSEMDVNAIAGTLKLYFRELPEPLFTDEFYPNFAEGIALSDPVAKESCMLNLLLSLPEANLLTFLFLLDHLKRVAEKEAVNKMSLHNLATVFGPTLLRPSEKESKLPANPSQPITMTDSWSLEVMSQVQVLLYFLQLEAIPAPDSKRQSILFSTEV
Sequence of UniProt Q9BUK0 (Q9BUK0 whole entry, looked up): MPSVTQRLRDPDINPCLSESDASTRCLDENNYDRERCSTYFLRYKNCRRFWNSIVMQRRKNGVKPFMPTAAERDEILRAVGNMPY
Sequence of UniProt Q9UQ88 (Q9UQ88 whole entry, looked up): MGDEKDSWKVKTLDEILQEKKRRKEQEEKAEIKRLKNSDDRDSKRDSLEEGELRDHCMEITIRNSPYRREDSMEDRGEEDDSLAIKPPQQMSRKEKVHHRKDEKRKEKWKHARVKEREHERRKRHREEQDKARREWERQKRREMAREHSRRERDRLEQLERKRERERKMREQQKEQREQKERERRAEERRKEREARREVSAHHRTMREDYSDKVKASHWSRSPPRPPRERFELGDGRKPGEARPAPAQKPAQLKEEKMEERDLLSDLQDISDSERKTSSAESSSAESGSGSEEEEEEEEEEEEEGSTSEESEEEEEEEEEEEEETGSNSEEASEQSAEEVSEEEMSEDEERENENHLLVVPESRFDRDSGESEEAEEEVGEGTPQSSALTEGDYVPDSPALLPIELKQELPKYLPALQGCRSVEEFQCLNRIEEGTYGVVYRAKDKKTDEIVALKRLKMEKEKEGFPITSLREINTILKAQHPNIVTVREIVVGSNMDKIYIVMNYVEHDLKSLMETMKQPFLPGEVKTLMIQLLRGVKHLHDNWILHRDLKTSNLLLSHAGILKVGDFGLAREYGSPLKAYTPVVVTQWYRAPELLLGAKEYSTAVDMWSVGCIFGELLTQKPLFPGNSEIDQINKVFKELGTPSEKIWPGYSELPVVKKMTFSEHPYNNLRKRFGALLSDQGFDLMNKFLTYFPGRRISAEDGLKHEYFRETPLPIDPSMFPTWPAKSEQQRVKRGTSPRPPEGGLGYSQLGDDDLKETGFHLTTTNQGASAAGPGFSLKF
Sequence of UniProt Q6P4E1 (Q6P4E1 whole entry, looked up): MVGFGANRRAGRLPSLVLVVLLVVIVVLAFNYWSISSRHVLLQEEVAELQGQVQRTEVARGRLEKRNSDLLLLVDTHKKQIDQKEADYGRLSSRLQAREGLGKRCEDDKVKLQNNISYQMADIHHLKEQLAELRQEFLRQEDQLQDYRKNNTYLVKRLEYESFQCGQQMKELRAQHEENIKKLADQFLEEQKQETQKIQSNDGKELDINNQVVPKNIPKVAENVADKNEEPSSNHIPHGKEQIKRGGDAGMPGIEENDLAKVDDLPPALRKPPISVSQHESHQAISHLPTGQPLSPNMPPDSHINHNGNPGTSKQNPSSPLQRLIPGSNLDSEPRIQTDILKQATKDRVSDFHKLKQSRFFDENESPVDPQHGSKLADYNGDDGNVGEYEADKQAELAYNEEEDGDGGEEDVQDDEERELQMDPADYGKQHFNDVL
Sequence of UniProt P06493 (P06493 whole entry, looked up): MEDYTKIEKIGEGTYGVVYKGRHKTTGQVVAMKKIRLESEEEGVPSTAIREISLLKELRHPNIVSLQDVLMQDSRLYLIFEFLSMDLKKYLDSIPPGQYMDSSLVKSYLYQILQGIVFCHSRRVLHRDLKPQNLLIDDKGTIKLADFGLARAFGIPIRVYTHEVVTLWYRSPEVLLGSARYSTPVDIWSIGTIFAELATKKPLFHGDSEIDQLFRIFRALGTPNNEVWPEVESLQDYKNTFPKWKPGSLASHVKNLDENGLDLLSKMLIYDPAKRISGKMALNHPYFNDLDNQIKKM
Sequence of UniProt Q9NQS1 (Q9NQS1 whole entry, looked up): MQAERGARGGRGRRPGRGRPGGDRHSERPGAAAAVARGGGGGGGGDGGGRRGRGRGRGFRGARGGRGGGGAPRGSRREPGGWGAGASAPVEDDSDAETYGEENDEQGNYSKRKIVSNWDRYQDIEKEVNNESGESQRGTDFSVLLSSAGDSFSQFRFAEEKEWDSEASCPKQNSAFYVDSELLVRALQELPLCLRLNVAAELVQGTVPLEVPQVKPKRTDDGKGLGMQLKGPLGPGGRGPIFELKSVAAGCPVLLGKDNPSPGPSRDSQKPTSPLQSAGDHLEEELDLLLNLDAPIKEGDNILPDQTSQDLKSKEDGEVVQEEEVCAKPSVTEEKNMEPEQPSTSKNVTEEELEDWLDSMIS
Sequence of UniProt Q00537 (Q00537 whole entry, looked up): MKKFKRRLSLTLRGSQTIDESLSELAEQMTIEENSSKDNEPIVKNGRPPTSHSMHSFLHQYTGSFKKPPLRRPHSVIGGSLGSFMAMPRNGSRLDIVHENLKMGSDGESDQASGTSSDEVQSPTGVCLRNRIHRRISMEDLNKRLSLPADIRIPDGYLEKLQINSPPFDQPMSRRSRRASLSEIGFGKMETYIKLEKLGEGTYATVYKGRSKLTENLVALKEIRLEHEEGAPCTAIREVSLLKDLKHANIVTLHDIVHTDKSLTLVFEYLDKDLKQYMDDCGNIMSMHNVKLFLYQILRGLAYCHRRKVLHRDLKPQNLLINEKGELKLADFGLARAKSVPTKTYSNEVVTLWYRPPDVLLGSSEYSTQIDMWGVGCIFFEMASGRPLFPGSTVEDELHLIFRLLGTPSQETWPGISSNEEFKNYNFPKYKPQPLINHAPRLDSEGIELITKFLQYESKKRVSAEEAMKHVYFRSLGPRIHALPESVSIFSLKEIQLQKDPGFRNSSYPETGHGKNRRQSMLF
Sequence of UniProt P55210 (P55210 whole entry, looked up): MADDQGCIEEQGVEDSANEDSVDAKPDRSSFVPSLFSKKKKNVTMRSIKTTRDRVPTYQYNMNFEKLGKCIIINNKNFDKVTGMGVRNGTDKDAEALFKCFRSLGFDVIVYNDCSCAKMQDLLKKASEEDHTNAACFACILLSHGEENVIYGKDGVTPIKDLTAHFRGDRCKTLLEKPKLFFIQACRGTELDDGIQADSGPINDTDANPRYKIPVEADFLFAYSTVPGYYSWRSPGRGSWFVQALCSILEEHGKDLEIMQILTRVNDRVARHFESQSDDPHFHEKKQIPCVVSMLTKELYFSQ
Sequence of UniProt Q8IWZ6 (Q8IWZ6 whole entry, looked up): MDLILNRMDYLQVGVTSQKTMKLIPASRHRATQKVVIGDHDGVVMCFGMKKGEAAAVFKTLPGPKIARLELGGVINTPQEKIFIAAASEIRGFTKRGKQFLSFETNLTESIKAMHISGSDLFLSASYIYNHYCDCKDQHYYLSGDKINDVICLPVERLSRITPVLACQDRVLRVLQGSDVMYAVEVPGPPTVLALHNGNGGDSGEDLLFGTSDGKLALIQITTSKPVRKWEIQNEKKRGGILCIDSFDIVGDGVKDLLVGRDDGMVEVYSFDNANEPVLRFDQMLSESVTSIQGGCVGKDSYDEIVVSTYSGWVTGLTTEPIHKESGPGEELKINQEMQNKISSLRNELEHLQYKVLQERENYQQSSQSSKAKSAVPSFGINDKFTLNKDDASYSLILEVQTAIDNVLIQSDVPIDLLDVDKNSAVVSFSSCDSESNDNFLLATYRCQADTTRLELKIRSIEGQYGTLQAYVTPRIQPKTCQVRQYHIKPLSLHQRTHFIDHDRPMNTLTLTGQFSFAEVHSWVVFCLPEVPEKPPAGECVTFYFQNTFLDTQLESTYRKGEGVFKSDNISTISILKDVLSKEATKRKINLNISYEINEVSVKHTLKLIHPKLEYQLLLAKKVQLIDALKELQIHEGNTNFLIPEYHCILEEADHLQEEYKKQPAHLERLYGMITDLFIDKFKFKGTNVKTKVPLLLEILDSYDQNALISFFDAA
Sequence of UniProt Q12983 (Q12983 whole entry, looked up): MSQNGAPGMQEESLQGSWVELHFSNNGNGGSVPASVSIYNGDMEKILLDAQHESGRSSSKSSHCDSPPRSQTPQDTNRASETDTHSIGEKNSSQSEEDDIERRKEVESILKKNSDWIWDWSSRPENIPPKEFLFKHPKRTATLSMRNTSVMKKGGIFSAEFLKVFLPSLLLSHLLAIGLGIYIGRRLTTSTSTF

Target | log2 fold change (nilotinib) | log2 fold change [1] | log2 fold change (dasatinib) | log2 fold change [2] | log2 fold change [3] | log2 fold change (quisinostat) | log2 fold change (tipifarnib) | log2 fold change [4] | log2 fold change [5] | log2 fold change [6] | log2 fold change [7] | log2 fold change (entospletinib) | log2 fold change [8] | log2 fold change (vorinostat) | log2 fold change (silmitasertib)
CHCHD7 isoform 4 (UniProt Q9BUK0) | -0.147 | 0.031 | -0.044 | -0.147 | 0.041 | -0.207 | -0.117 | 0.055 | -0.04 | -0.031 | -0.066 | 0.008 |  |  | 
BCR (UniProt P11274) | 0.108 | 0.021 | 0.043 | -0.017 | -0.018 | -0.044 | -0.015 |  | 0.028 | 0.012 | 0.001 | -0.009 | 0.016 | -0.267 (active) | 0.005
AVEN (UniProt Q9NQS1) | -0.014 | 0.068 | 0.01 | 0.025 | -0.08 | -0.042 | -0.188 | 0.038 |  | -0.146 | 0.092 | -0.161 | 0.154 | -0.738 (active) | -0.009
CDK1 (UniProt P06493) | -0.026 | 0.018 | -0.027 | 0.067 | -0.02 | 0.003 | 0.015 | 0.012 | 0.127 | 0.029 | -0.055 | 0.006 | 0.015 | -0.049 | 
BNIP3 (UniProt Q12983) | 0.037 | -0.077 | 0.014 | -0.002 | -0.02 | -0.219 | 0.05 | 0.061 | -0.018 |  | -0.048 | -0.031 | -0.007 | 0.066 | -0.08
CDK17 isoform 2 (UniProt Q00537) | 0.061 | 0.117 | -0.068 | 0.096 | 0.011 | -0.069 | -0.423 | -0.057 |  | 0.01 | 0.103 | -0.162 | 0.068 | 0.174 | 0.565 (active)
BBS7 (UniProt Q8IWZ6) | -0.039 | 0.065 | -0.061 | -0.03 | 0.489 (active) | 0.06 | -0.133 | -0.044 |  | -0.006 | -0.015 | -0.007 | 0.14 | -0.354 | 0.133
CDC45 isoform 3 (UniProt O75419) | -0.022 | 0.013 | -0.044 | -0.003 | 0.038 | 0.015 | -0.022 | 0.047 | 0.003 | -0.021 | 0.015 | 0.03 | -0.058 | -0.487 (active) | 0.012
CHD9 (UniProt Q3L8U1) | 0.209 | 0.125 | -0.124 | -0.279 | -0.109 | -0.029 | -0.017 | 0 |  | -0.018 | -0.012 |  | 0.032 | -0.111 | 0.075
BRD2 isoform 2 (UniProt P25440) | 0.012 | 0.15 | 0.011 | -0.024 | -0.048 | -0.028 | -0.035 | 0.028 | -0.161 | 0.048 | 0.051 | 0.021 | -0.064 | 0.107 | 0.074
CEP57L1 (UniProt Q8IYX8) | 0.246 | -0.129 | 0 | -0.014 | 0.34 | -0.101 | -0.015 | 0.041 |  |  | -0.044 | -0.029 | 0.031 | -0.23 | 0.133
CEP152 (UniProt O94986) | -0.058 | 0.108 | 0.012 | -0.014 | -0.017 | -0.413 (active) | 0.02 | 0.058 |  | 0.025 | 0.089 | -0.04 | 0.112 | -0.167 | 0.039
ATAD1 (UniProt Q8NBU5) | 0.073 | -0.015 | 0.001 | -0.153 | 0.039 | -0.072 | -0.072 | -0.001 | 0.027 | -0.047 | 0.002 | 0.008 | -0.031 | -0.617 (active) | 0.021
ATM (UniProt Q13315) | -0.019 | -0.019 | -0.071 | 0.084 | 0.038 | 0.039 | 0.009 | 0.009 | 0.039 | 0.058 | -0.033 | 0.036 | 0.008 | -0.093 | 0.118
CASC4 (UniProt Q6P4E1) | -0.072 | -0.006 | 0.037 | 0.053 | 0.029 | 0.021 | -0.033 | -0.024 | 0.035 | -0.034 | 0.025 | -0.029 | -0.011 | 0.02 | 0.019
CCT6A (UniProt P40227) | -0.003 | -0.004 | -0.001 | -0.007 | 0.001 | 0.037 | 0.014 | -0.005 | 0.003 | 0.004 | 0.012 | 0.024 | 0.005 | 0.049 | -0.005
CCND3 (UniProt P30281) | -0.061 | -0.015 | -0.08 | 0.042 | 0.137 | -0.05 | -0.062 | -0.003 |  |  | 0.086 | 0.062 | -0.057 | -0.051 | 0.017
BORCS5 (UniProt Q969J3) | 0.064 | -0.021 | -0.025 | 0.082 | -0.003 | -0.017 | -0.061 | -0.017 | -0.029 | -0.061 | 0.026 | -0.115 | -0.009 | 0.136 | 0.008
CDK11A (UniProt Q9UQ88) | -0.007 | 0.053 | -0.016 | 0.085 | -0.001 | -0.031 | -0.029 | 0.035 | -0.029 |  | -0.012 |  | -0.034 | -0.329 | 0.049
C18orf32 (UniProt Q8TCD1) | 0.058 | -0.078 | -0.026 | 0.072 | 0.167 | 0.027 | 0.093 | -0.11 | -0.084 | 0.004 | 0.017 | -0.071 | 0.062 | -0.486 (active) | -0.021
CASP7 isoform 3 (UniProt P55210) | -0.042 | 0.01 | -0.091 | 0.05 | 0.226 | -0.016 | 0.049 | 0.022 | 0.106 |  | 0.01 | 0.063 | 0.063 | -0.254 | 0.113
